Drawing on PubChem BioAssay, this text covers z-score for 6 molecules.

Unmarked numbers belong to inactive results.

In the assay the target is Luciferin 4-monooxygenase (Photinus pyralis) (UniProt P08659). Description: inhibition of purified Photinus pyralis luciferase – biochemical, luminescence, purified enzyme, 2006 set, primary screen (AID 1141).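 Further: cell-free assay with purified firefly luciferase at 100 ng per well in PBS; test concentration not given here.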 Particulars: purified firefly luciferase, SteadyGlo luminescence, 30 min; higher = more signal, called active from +8 up or from −8 down.
Sequence of Luciferin 4-monooxygenase (Photinus pyralis) (P08659 whole entry, looked up): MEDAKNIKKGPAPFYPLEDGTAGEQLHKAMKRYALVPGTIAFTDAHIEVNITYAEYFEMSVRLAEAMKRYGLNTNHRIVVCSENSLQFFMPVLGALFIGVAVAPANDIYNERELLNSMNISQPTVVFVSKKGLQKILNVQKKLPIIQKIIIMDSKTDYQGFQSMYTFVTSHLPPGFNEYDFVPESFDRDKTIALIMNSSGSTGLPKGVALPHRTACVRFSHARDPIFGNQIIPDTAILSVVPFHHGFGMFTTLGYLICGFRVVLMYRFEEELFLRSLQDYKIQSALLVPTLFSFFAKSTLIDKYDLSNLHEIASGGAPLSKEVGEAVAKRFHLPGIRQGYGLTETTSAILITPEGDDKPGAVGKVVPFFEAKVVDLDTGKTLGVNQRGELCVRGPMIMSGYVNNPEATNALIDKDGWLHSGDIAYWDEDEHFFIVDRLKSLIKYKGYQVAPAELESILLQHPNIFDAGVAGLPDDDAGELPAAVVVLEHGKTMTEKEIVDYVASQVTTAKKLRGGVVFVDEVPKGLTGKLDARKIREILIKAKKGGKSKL
As to `CCN1C(=O)[C@H]2[C@H]3[C@H](O)[C@H](O)CC(=NOC(C)CN4CCCCc5nc(C)c(C)cc54)[C@@H]3CC[C@H]2C1=O` (stereo partly specified), the z-score was 0.161.

On to `C#CCCCON=C1C[C@@H](O)[C@@H](O)[C@@H]2[C@@H]3C(=O)N(CCC(=O)OCC)C(=O)[C@@H]3CC[C@@H]12`, for which the z-score was 0.224.

With `CCN1C(=O)[C@H]2[C@H]3[C@H](O)[C@H](O)CC(=NO[C@@H]4O[C@H](CO)[C@@H](O)[C@H](O)[C@H]4O)[C@@H]3CC[C@H]2C1=O`, the z-score is -0.156.

`COCC1=C2[C@@H](CCc3ccccc3)OB(O)C[C@@H]2n2c(=O)n(-c3ccccc3)c(=O)n2C1`: the z-score was -1.19.

On to `CN1C(=O)C2C=CC(C(O)c3ccc(Br)cc3)N(N(c3ccccc3)c3ccccc3)C2C1=O` (stereo unspecified), for which the z-score is -0.495.

Turning to `CC(CCN1CCCCc2nc(C)c(C)cc21)=NOC(C)CN1CCCCc2nc(C)c(C)cc21` (stereo unspecified), the z-score was -0.483.
